Bioassay records deposited in PubChem BioAssay by National Center for Advancing Translational Sciences (NCATS).
Most compounds without a hit are left out; they make up all but 12% or so of the library.
CHX counter = Cycloheximide Counterscreen for Small Molecule Inhibitors of Shiga Toxin; 300,000 tested, 12% active; cell reporter, cycloheximide protein synthesis inhibition counterscreen; max response, %; in the data active = max response mostly above about 13%, no sharp cut-off; inactive = mostly below about 14%; note: read at 38.3 µM for the half of the compounds with a filed dose
SARS PLP yeast = qHTS of Yeast-based Assay for SARS-CoV PLP. S. cerevisiae expressing SARS-CoV PLpro, growth rescue. Potency, µM (series often up to 32.9 µM), hits mostly activators. 330,000 tested, 0.19% active. AID 485353, 2010; note: nearly all actives have a fitted effect of over 55% in size
Shiga inhibitor = A qHTS for Small Molecule Inhibitors of Shiga Toxin; Vero cells, Shiga toxin protein synthesis inhibition reporter; inhibition, % at 38.7 µM; 290,000 tested, 9.2% active; AID 2315, 2010; in the data active = inhibition mostly above about 28%, no sharp cut-off; inactive = mostly below about 43%
NS1 function inh = qHTS Assay for Inhibitors of Influenza NS1 Protein Function; Potency, µM (highest dose often 46.1 µM); 270,000 tested, 0.4% active; AID 2326, 2010; note: actives are rising curves; nearly all actives have a fitted effect of over 50% in size
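A cell-based growth assay was used: compounds that relieve NS1-induced slow growth of budding yeast raise OD600. Assay medium was yeast nitrogen base with ammonium sulphate and -URA supplement, pH 6.0, with 2% galactose.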
Of the large screens only hits and unclear results are named; the others gave an inactive call; ! = repeats disagree. Unless noted, calls come from the whole dose curve.

COc1ccccc1C(=O)NC(=O)COC(=O)c1cccc(NC(C)=O)c1	CHX counter 28
O=C(Nc1cccc(Cl)c1)N1CCN(c2ncccn2)CC1	CHX counter 13.8
Cc1ccc(NC(=O)c2ccc(OC(=O)COc3ccc(Cl)cc3C)cc2)cc1	CHX counter 45.8
COc1ccc(CNc2ccc3c(c2)nc(C)n3C)cc1	CHX counter 25, Shiga inhibitor 60
CC(/C=N/Nc1ncc(C)c(=O)[nH]1)=C\c1ccccc1	none (no result: NS1 function inh)
Cc1ccc(S(=O)(=O)NCC(=O)NCC(=O)N(C)Cc2ccc3ccccc3c2)cc1C	none
Cc1ccc(C(=O)Nc2ncc3c(n2)CC(c2ccco2)CC3=O)cc1 (centres undefined)	CHX counter 25.7
CCCCCCSc1ncc(C#N)c(N)n1	CHX counter 29, Shiga inhibitor 37
NCCCc1c(-c2ccccc2)nc(N)[nH]c1=O	none (no result: CHX counter, SARS PLP yeast, Shiga inhibitor)
Cc1ccc(N2C(=O)[C@@H]3[C@H](C2=O)[C@H]2C=CC=NN2[C@@H]3C(=O)Nc2ccccc2)cc1	CHX counter 16
FC(F)(F)c1cc(-c2cccs2)nc2nc(N3CCOCC3)sc12	none (no result: NS1 function inh)
Fc1ccccc1CSc1ccc(-c2ccco2)nn1	CHX counter 50, Shiga inhibitor 120 (no result: NS1 function inh)
CC(C)C(=O)Nc1ccc(NC(=O)c2cccs2)cn1	CHX counter 50, Shiga inhibitor 114
CCCCCNC(=O)c1ccccc1SC	none
CCCn1nnnc1SCC(=O)N1CCCc2ccccc21	CHX counter 47.8, Shiga inhibitor 108.0
CCOC(=O)c1ccc(-c2ccc(/C=N/NC(=O)c3cncc(Br)c3)o2)cc1	CHX counter 13, Shiga inhibitor 40
C1CCCCCC(=NNc2nn[nH]n2)CCCCC1	none
Cc1csc(CNc2ncnc3ccc(-c4ccc5c(ccn5C)c4)cc23)c1	none (no result: CHX counter, Shiga inhibitor, NS1 function inh)
CC(C)CN1CCN(Cc2cccc3nccnc23)CC1CCO (centres undefined)	none
CCOC(=O)c1ccc(NC(=S)N2CCSC2c2ccc(OC)cc2)cc1 (centres undefined)	CHX counter 26.0, Shiga inhibitor 23.4
O=C1NN(C(=O)Nc2ccc(Br)cc2)C(c2ccccc2)C1c1ccccc1 (centres undefined)	Shiga inhibitor 54 (no result: SARS PLP yeast, NS1 function inh)
COc1ccc(C(=O)Nc2ccc(CN3CCS(=O)(=O)CC3)cc2)cc1	none
COc1cc(C(C)=O)ccc1Oc1ncnc2c1cnn2-c1cccc(Cl)c1	none
C/C(CC(=O)Nc1ccc([N+](=O)[O-])cc1)=N\NC(=O)c1ccccc1[N+](=O)[O-]	none
CCOc1ccc(NC(=O)C(C)Sc2nnnn2C)cc1 (centres undefined)	CHX counter 10.8
Cn1c(-c2ccccc2)cnc1NCc1ccccc1	CHX counter 11 (no result: Shiga inhibitor)
CC1=C(C)CC(C(=O)NCc2ccccn2)C(C(=O)O)C1 (centres undefined)	none
O=C(CSc1ncccn1)NCc1cccs1	none
COc1ccc(CCNC(=O)CC2(CC3=NS(=O)(=O)c4ccccc4N3)CCCC2)cc1OC	none
CC(=O)Nc1ccccc1C(=O)C(=O)Nc1ccc(F)c(Cl)c1	CHX counter 19.5
O=C(NCCc1ccc(Cl)cc1)c1ccc(Br)s1	CHX counter 45.1, Shiga inhibitor 55.0
COCc1cc(C)nc(SCC[N+](C)(C)CC(=O)c2ccccc2)c1C#N	none (no result: NS1 function inh)
CCn1nc(C)c(Br)c1-c1nc(-c2ccc(C)cc2)no1	none
CC(=O)n1nc(-c2ccccc2)nc1NCc1cccs1	CHX counter 25
CN(C)S(=O)(=O)N1CCC(Oc2cccc(C(=O)NC3CCCCC3)c2)CC1	none
COc1cc(/C=N/NC(=O)c2ccccn2)cc2c1OCO2	CHX counter 57, Shiga inhibitor 107
O=C(COc1ccccc1)N=C1SC2CS(=O)(=O)CC2N1c1ccccc1 (centres undefined)	none
O=C1/C(=C/c2ccccn2)SC(=S)N1c1ccc(O)cc1	CHX counter 30, Shiga inhibitor 67
C=CCN(CC=C)CCOc1ccc(OC(C)C)cc1	CHX counter 18, Shiga inhibitor 84 (no result: NS1 function inh)
O=C(O)CSCC(=O)Nc1ccc(-c2nc3ccccc3s2)cc1	CHX counter 35, Shiga inhibitor 54
Cc1ccc(S(=O)(=O)N2CCN(Cc3ccccc3)CC2)s1	none (no result: CHX counter, Shiga inhibitor, NS1 function inh)
COc1ccc(NC(=S)N/C(=N/S(=O)(=O)c2ccc(C)cc2)c2ccccc2)cc1	CHX counter 34, Shiga inhibitor 61
CCOC(=O)c1ccc(NC(=S)N2CCSC2c2ccc(Cl)cc2)cc1 (centres undefined)	none
CCOC(=O)C1(Cc2cccc(OC)c2)CCCN(C(=O)CCc2cccnc2)C1 (centres undefined)	CHX counter 46, Shiga inhibitor 69
CCCN(CCC)S(=O)(=O)c1ccc(C(=O)Nc2ccc(S(=O)(=O)Nc3nnc(CC)s3)cc2)cc1	NS1 function inh inconclusive
COc1cc(C(=O)N2CCc3ccccc32)ccc1OCc1c(C)noc1C	none
O=C(Nc1ccc(Cl)cc1)c1csc(Cc2ccccc2)n1	CHX counter 36.7, Shiga inhibitor 75.0
C/C(=N\NC(=O)CSc1nc2ccccc2s1)c1ccco1	CHX counter 17, Shiga inhibitor 48
Cc1cccn2c(=O)c3cc(C(=O)N4CCCC(C)C4)sc3nc12 (centres undefined)	none
CN(C)c1ccc(-c2nc3ccccc3n2C)cc1	CHX counter 24
CCC(CC)C(=O)c1c[nH]c(C(=O)NN)c1	none (no result: NS1 function inh)
Cc1cc(NC(=O)Nc2ccccc2Cl)no1	CHX counter 27, Shiga inhibitor 64
Cc1nc(C)c(-c2csc(Nc3cccnc3)n2)s1	CHX counter 34, Shiga inhibitor 38
Cc1ccc(NC(=O)N2CCN(c3ncccc3C(F)(F)F)CC2)cc1	CHX counter 15
Cc1cc(NC(=O)CSc2nc3ccsc3c(=O)n2NC(=O)c2ccccc2)no1	CHX counter 36.4, SARS PLP yeast inconclusive, Shiga inhibitor 36.6
CCOc1ccc2nc(N3CCCC(C(=O)NCCCN4CC(C)CC(C)C4)C3)sc2c1 (centres undefined)	CHX counter 32
COc1ccc(-c2nc3cc(NC(=O)c4ccc5c(c4)OCO5)ccc3o2)cc1	none
Cc1cccc(C(=O)NCCc2ccccc2)c1	CHX counter 61.1, Shiga inhibitor 88.4
O=C(NCC1COc2ccccc2O1)c1cc2ccccc2o1 (centres undefined)	CHX counter 31, Shiga inhibitor 65
CCCCCCCNC1=CC(=O)CC(c2ccco2)C1 (centres undefined)	CHX counter 19
Cc1ccc(S(=O)(=O)/N=C(\CCl)N2CCOCC2)cc1	none
C/C(=N/NC(=O)c1nnn(-c2nonc2N)c1-c1ccccc1)c1ccc2c(c1)OCO2	none
Oc1ccccc1/C=N/N1CCN(c2ccccn2)CC1	CHX counter 37, Shiga inhibitor 90
CC(=O)N1CCCN(C(=O)c2ccc3nc(Cc4ccccc4F)oc3c2)CC1	CHX counter 14.4
O=C(COC(=O)Cc1n[nH]c(=O)c2ccccc12)Nc1ccc(Cl)cn1	none (no result: CHX counter, Shiga inhibitor, NS1 function inh)
Cc1ccc(-c2csc(NC(=O)CSc3nc(C)cc(=O)[nH]3)n2)cc1	CHX counter 31, SARS PLP yeast inconclusive
O=C(Cc1c[nH]c2ccccc12)Nc1nccs1	none
CCCCNC(=O)NS(=O)(=O)c1cnccc1Sc1ccc(Cl)cc1	none
COc1ccc(-c2cccc(NS(=O)(=O)c3cc([N+](=O)[O-])c(C)c([N+](=O)[O-])c3)c2)nn1	none (no result: CHX counter, Shiga inhibitor, NS1 function inh)
O=C(Oc1ccc2[nH]cc(CCN3C(=O)c4ccccc4C3=O)c2c1)c1ccco1	CHX counter 27.1
Nc1c(C(=O)Nc2ccccc2)sc2nc(-c3cccnc3)ccc12	CHX counter 49, Shiga inhibitor 70
Cc1ccc(C(=O)OCC(=O)NCc2ccco2)cc1C	none (no result: CHX counter, Shiga inhibitor, NS1 function inh)
CCc1ccc(NC(=O)c2cc(-c3ccc4c(c3)OCO4)on2)cc1	none
COc1ccc(CNc2ccc(-c3ccccc3OC)nn2)cc1	CHX counter 22
